About 3,000 (0.83%) of roughly 360,000 compounds were called active. This excerpt belongs to a sample that is enriched for actives. Values without a mark were called inactive. No stated cut-off is given here; in the data, active means inhibition above about 50%; inactive means the rest.

The target in the assay is DNA (cytosine-5)-methyltransferase 1 (Homo sapiens) (UniProt P26358). The assay can be described thus: human DNMT1 methyltransferase inhibitors, primary screen, biochemical, molecular beacon, fluorescence, HinP1I cleavage, uHTS (AID 588458). To be noted: at 10 µM, hits give high values.
Sequence of DNA (cytosine-5)-methyltransferase 1 (Homo sapiens) (P26358 504-1616 limits assumed): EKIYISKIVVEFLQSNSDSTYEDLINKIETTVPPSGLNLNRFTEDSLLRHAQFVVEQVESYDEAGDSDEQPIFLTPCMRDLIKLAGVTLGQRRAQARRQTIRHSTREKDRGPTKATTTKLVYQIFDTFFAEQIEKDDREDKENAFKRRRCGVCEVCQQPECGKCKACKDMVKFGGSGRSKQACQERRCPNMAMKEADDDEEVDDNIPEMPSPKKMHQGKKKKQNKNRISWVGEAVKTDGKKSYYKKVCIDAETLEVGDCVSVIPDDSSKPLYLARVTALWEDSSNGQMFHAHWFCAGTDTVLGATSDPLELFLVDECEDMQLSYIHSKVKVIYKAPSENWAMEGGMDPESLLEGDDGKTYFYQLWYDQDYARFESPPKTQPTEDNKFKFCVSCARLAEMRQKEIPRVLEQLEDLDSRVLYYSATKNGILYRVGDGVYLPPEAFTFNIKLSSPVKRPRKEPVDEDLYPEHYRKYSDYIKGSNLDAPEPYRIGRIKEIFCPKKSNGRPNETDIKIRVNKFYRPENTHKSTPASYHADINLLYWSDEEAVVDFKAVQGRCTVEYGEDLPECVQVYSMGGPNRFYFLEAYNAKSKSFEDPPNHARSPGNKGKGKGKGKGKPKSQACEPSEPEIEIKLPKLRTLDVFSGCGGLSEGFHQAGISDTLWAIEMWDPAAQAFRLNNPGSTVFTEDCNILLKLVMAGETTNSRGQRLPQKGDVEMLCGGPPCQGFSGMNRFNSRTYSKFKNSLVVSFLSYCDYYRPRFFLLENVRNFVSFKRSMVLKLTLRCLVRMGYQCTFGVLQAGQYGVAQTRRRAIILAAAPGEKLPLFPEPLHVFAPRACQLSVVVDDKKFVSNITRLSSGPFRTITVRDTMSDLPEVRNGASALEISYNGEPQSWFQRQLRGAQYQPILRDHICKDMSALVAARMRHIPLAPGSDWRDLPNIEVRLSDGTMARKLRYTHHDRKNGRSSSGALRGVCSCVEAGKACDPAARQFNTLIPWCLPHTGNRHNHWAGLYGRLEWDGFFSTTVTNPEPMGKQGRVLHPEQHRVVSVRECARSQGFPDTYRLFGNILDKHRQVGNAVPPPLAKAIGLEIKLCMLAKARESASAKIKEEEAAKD
In the case of `ON=C1/C(=N\O)CC2(C/C1=N/O)OCCO2`, the inhibition (reported as % activation of signal) is 12.4%.
In the case of `Cc1ccc(CNC(=O)CSc2nnc3c(n2)[nH]c2ccc(F)cc23)cc1` it was 57.3% (active); in that of `C=CCCC(=O)Nc1nc(C)c(-c2csc(Nc3ccc(Cl)cc3)n2)s1`, -14.7%.
Regarding `CC1(C(=O)NCc2ccc3c(c2)OCO3)CCN1CCc1ccccc1` (stereo not given), the inhibition (reported as % activation of signal) is 0.65%.
Next, `CCc1cc(CNC(=O)CC2C(=O)NCCN2Cc2ccccc2C(F)(F)F)on1` (stereo not given): -2.03%.
Regarding `CC(NC(=S)NC1CCCCC1)C(c1ccccc1)N1CCOCC1` (stereo not given), the inhibition (reported as % activation of signal) is 1.12%.
In the case of `Cc1noc(C)c1CSCC(=O)N(CCC(C)C)c1c(N)n(Cc2ccccc2)c(=O)[nH]c1=O` it was -0.4%; in that of `CCCn1nc(C(=O)NNC(=O)CCOc2ccccc2OCC)c2ccccc2c1=O`, 0.9%.
In the case of `Cc1ccc(O)c(/C=N/NC(=O)COc2ccc3c(C)cc(=O)oc3c2)c1` it was 59.9% (active); in that of `CCCC/C=C/c1cccc2nncn12`, 5.75%; in that of `CN(C)/C=C(/C(=O)c1ccccc1)S(=O)(=O)c1ccc(Cl)cc1`, -1.72%.
Take `O=C(Nc1cccc2cccnc12)c1ccc2sc([C@H]3C[C@H](O)[C@@H](CO)O3)nc2c1`: the inhibition (reported as % activation of signal) is -5.28%.
`Cc1ccc(NC(=O)OCCNC(=O)c2ccncc2)cc1`: the inhibition (reported as % activation of signal) was 0.6%.
Consider `COc1ccc(C(=O)/C=C/c2ccc(-c3ccccc3)cc2)cc1CSCC(=O)O`, for which the inhibition (reported as % activation of signal) is 56% (active).
In the case of `O=C1N[C@@H](Cc2ccccc2)C(=O)N2[C@@H]3N(S(=O)(=O)c4ccc(F)cc4)c4ccccc4[C@]3(Br)C[C@@H]12` it was -4.71%.
In the case of `CCc1ccc(C(=O)C(C)OC(=O)CN2C(=O)NC3(CCCC3)C2=O)cc1` (stereo not given) it was 3.64%; in that of `CC(Sc1cccc[n+]1[O-])C(=O)Nc1cccc(S(=O)(=O)N2CCOCC2)c1` (stereo not given), 1.02%.
In the case of `COc1ccc(NC(=O)CC2C(=O)NC3CCCCC3N2C(=O)c2ccc(F)cc2)cc1` (stereo not given) it was 4.5%; in that of `CCN(CC)S(=O)(=O)c1ccc(NC(=O)c2cccnc2Cl)c(NC(=O)c2cccnc2Cl)c1`, -0.07%; in that of `O=C1CSC(=S)N1/N=C/c1ccc(O)c([N+](=O)[O-])c1`, 76.8% (active).
For the compound `CCCCNc1c(-c2cccc(Sc3ccc(OC)cc3)c2)nc2ccccn12`, the inhibition (reported as % activation of signal) is -24.9%.
Regarding `CC(C)Oc1ccc(CC(=O)NNC(=S)Nc2ccc(Br)cc2)cc1`, the inhibition (reported as % activation of signal) is -8.54%.
In the case of `CCc1nn(-c2cc(Oc3cccc4ccccc34)nc(-c3ccccc3)n2)c(N)c1C#N` it was 56.2% (active).
`COc1cccc2cc(C(C)N(CCCN3CCOCC3)C(=O)Nc3ccc(Cl)cc3)oc12` (stereo not given): the inhibition (reported as % activation of signal) was 0.19%.
In the case of `Cc1ccc(Cc2cncc(O)c2)cc1S(=O)(=O)O` it was 50.3% (active); in that of `CC(NC(=O)COc1ccc(-c2ccccc2)cc1)C1CCCO1` (stereo not given), -1.92%; in that of `O=C(NCc1ccco1)c1cnn2c(C(F)(F)F)cc(-c3ccco3)nc12`, -0.51%.
Next, `COc1cc2c(cc1O)C(SC)=NC(C)(C)C2`: 0.55%; `CC(Oc1ccccc1)C(=O)Nc1oc(-c2ccco2)c(-c2ccco2)c1C#N` (stereo not given): 63.1% (active).
On to `C[C@H]([C@@H](O)[C@@H](O)[C@@H](C)C(C)(C)C)[C@H]1CC[C@H]2C3CC[C@H]4C[C@H](OS(=O)(=O)O)[C@@H](OS(=O)(=O)O)C[C@]4(C)[C@H]3CC[C@]12C` (stereo not given in full), for which the inhibition (reported as % activation of signal) was 46.8%.
Take `O=C(COC(=O)c1cccc(Br)c1)Nc1cccc2c1C(=O)c1ccccc1C2=O`: the inhibition (reported as % activation of signal) was 51% (active).
In the case of `NC(c1ccccc1)c1csc(NC(=O)Nc2cccc(C(F)(F)F)c2)n1` (stereo not given) it was -22.9%; in that of `CC1(C(=O)NS(=O)(=O)c2ccccc2)CCN1C(=O)c1ccccc1` (stereo not given), -2.49%.
In the case of `O=C(CCN1C(=O)C2C3C=CC(C3)C2C1=O)Oc1ccc2ccccc2c1` (stereo not given) it was -3.47%; in that of `CCCNC(=O)c1cnc(-c2ccccc2)nc1-c1ccccc1`, 0.2%.
Next, `O=C(CCS(=O)(=O)c1ccc(Br)cc1)NCCc1ccc(Cl)cc1`: 68.7% (active); `CCc1nnc(NS(=O)(=O)c2ccc(NC(=S)NC(=O)/C=C/c3cccs3)cc2)s1`: 9.17%.
Turning to `CCN1CC=C2C(C#N)=C(N)C(C#N)(C#N)[C@H](c3ccoc3)[C@H]2C1`, the inhibition (reported as % activation of signal) is 0.41%.
Next, `COc1cc(OC)cc(C(=O)NNC(=O)Cc2cccs2)c1`: 7.66%; `CCOc1ccccc1/C=c1\sc2nc(-c3ccco3)nn2c1=O`: 93.3% (active); `CCC(C)OC(=O)C(C)Oc1ccc(-c2ccccc2)cc1` (stereo not given): -3.17%.
Take `O=C(NNS(=O)(=O)c1ccccc1C(F)(F)F)c1cc2ncc(C(F)(F)F)cc2s1`: the inhibition (reported as % activation of signal) is 5.47%.
Regarding `CC(C)(C)c1ccc(S(=O)(=O)N2CCN(C(=O)c3ccc4c(c3)C(=O)N(Cc3ccncc3)C4=O)CC2)cc1`, the inhibition (reported as % activation of signal) is -1.88%.
In the case of `CC1CCCCN1C(=O)CCS(=O)(=O)Cc1ccccc1` (stereo not given) it was -2.02%.
Next, `O=C(Nc1ccc2ccccc2c1)Nc1ccc2snnc2c1`: -8.95%; `O=C(Nc1nccs1)C1CCN(S(=O)(=O)c2ccc(Cl)c(C(F)(F)F)c2)CC1`: -0.42%; `CNc1cc(-c2c(OC)cccc2OC)ncn1`: 5.78%.
Next, `O=[N+]([O-])c1cc(S(=O)(=O)Nc2cccc(Cl)c2)ccc1N=Nc1c(O)[nH]c2ccccc12`: 56.3% (active).
As to `Cn1cccc1Cc1nnc(SCC(=O)NCc2ccc3c(c2)OCO3)n1CCc1ccccc1`, the inhibition (reported as % activation of signal) is 6.75%.
In the case of `CC(=O)N/C(=C/c1ccc(OC(F)F)cc1)C(=O)O` it was -1.65%.

The record behind these values is PubChem BioAssay AID588458 (Sanford-Burnham Center for Chemical Genomics, 2011).
